Results published in PubChem BioAssay AID488862 (Broad Institute, 2010).
In all, about 340,000 compounds went through this assay and about 1,200 (0.35%) were called active. This is one part of a sample in which actives are shown more often than they occur. Values without a mark were called inactive. No stated cut-off is given here; in the data, active means inhibition above about 52%; inactive means the rest.

Assay: inhibition of PrP 5' UTR reporter expression (AID 488862); further: 0 = median of the neutral control wells
Settings: cell-based PrP 5' UTR mRNA reporter, plate reader; hits give high values; concentration not given here

Which inhibition does the source give for Cc1ccc(-n2c(-c3ccc(Cl)cc3)n[nH]c2=S)cc1 here?
The inhibition was -0.525%.

With CCc1cc2c(N3CCN(c4nnc(CC)s4)CC3)ncnc2s1 as the compound, how does the inhibition read?
The inhibition was 2.26%.

With CCOc1ccc2sc(NS(=O)(=O)c3ccc(N)cc3)nc2c1 as the compound, how does the inhibition read?
The inhibition was -14.4%.

With OCCC1CN(Cc2ccc3nsnc3c2)CCN1C1CCCC1 (stereo unspecified) as the compound, how does the inhibition read?
The inhibition was -10%.

For COc1ccc(C(=O)N[C@H](C(=O)NCc2ccccc2)C(C)C)cc1, which inhibition is on record?
The inhibition was -2.13%.

For COc1ccc(N(C(=O)c2ccc(C)cc2)S(=O)(=O)c2cccs2)cc1, which inhibition is on record?
Its inhibition is -6.19%.

With CCN(CCn1cccn1)C(=O)CC1C(=O)NCCN1Cc1cccc(OC)c1OC (stereo unspecified) as the compound, how does the inhibition read?
Its inhibition is -9.29%.

For Brc1ccc2ncnc(NCc3cccnc3)c2c1, which inhibition is on record?
The inhibition was 12.1%.

With O=C1C(=O)N(c2ccccc2)C(c2ccccc2)C1c1ccccc1 (stereo unspecified) as the compound, how does the inhibition read?
Its inhibition is -4.98%.

Which inhibition does the source give for Cc1cc(C)c(SCCc2ccncc2)c(C)c1 here?
Its inhibition is -26.1%.

Which inhibition does the source give for O=C(Nc1ccc(Br)cn1)C1CCN(S(=O)(=O)c2cccs2)CC1 here?
Its inhibition is -7.76%.

For Cc1cc(O)c(C(=O)/C=C/c2c(F)c(F)c(F)c(F)c2F)c(=O)o1, which inhibition is on record?
The inhibition was 8.81%.

For CC1CCCCN1CCCNc1ccc(C(CC(N)=O)NC(=O)c2ccccc2)cc1[N+](=O)[O-] (stereo unspecified), which inhibition is on record?
The inhibition was -27.6%.

With Cc1ccsc1C(=O)OCC(=O)Nc1cccc(F)c1 as the compound, how does the inhibition read?
The inhibition was -13.8%.

For CN(NC(=O)c1ccccc1F)c1nc(C(F)(F)F)nc2ccccc12, which inhibition is on record?
The inhibition was 61.9% (active).

For Cc1ccc(-c2cn3cc(C)ccc3n2)cc1, which inhibition is on record?
Its inhibition is 85.2% (active).

For C=CCn1c(C)cc(C2=NNC(=NCC)SC2)c1C, which inhibition is on record?
Its inhibition is 93.9% (active).

Which inhibition does the source give for O=C(C(=O)N1CCc2ccccc2C1)c1c[nH]c2ccccc12 here?
The inhibition was -13.2%.

Which inhibition does the source give for CC(=O)Nc1ccc(C(=O)Nc2cc(S(=O)(=O)N3CCOCC3)ccc2N2CCOCC2)cc1 here?
Its inhibition is 2.41%.

With Cc1ccc2nc(-c3ccc(Br)cc3)cn2c1 as the compound, how does the inhibition read?
Its inhibition is 71% (active).

Which inhibition does the source give for O=S(=O)(Nc1ccc2nc(N3CCOCC3)sc2c1)c1ccccc1 here?
The inhibition was -104%.

For O=C(Nc1ccc2c(c1)OCCO2)c1ccoc1, which inhibition is on record?
The inhibition was -45.1%.

With COc1cc(NS(=O)(=O)c2ccc(NC(=S)NC(=O)c3ccccc3)cc2)nc(OC)n1 as the compound, how does the inhibition read?
The inhibition was 1.17%.

For O=C(O)CCCCCNc1ncnc2ccc(Br)cc12, which inhibition is on record?
The inhibition was 6.38%.

With COc1ccccc1N1CCN(C(=O)c2cc(=O)c3cc(C)cc(C)c3o2)CC1 as the compound, how does the inhibition read?
The inhibition was 72.6% (active).

With COc1cc(OC)cc(C(=O)N[C@H](C(=O)NNC(=O)c2ccc(Br)cc2)C(C)C)c1 as the compound, how does the inhibition read?
Its inhibition is -12.3%.

For O=C(c1cc2ccccc2o1)N1CCN(Cc2ccccc2)CC1, which inhibition is on record?
Its inhibition is -15%.

For COc1ccc(C(=O)Nc2ccccc2C(=O)N/N=C/c2ccc(O)c(OC)c2)cc1, which inhibition is on record?
Its inhibition is 80.5% (active).

Which inhibition does the source give for Cc1noc(C)c1S(=O)(=O)Nc1ccc(C(=O)N2CCN(c3ccc(F)cc3)CC2)cc1 here?
The inhibition was 44.2%.

For CCCCN(C(=O)CCNC(=O)NC12CC3CC(CC(C3)C1)C2)c1c(N)n(CCCC)c(=O)[nH]c1=O, which inhibition is on record?
Its inhibition is 9.19%.

For CCOCCCNC(=O)C(=O)NCCCOCC, which inhibition is on record?
The inhibition was -28.8%.

With Cc1ccc(C(=O)Nc2nc3ccc(Cl)cc3s2)o1 as the compound, how does the inhibition read?
Its inhibition is -73.3%.

For CC1(C)O[C@@H]2[C@H](O1)[C@@H](COS(=O)(=O)O)O[C@H]2n1cnc2c(=O)[nH]cnc21, which inhibition is on record?
Its inhibition is -8.78%.

Which inhibition does the source give for Cn1c(CC(=O)NNC(=O)c2ccccc2F)nc2ccccc21 here?
Its inhibition is -14.3%.

Which inhibition does the source give for CS(=O)(=O)N(CC(=O)N1CCOCC1)c1ccc2c3c(cccc13)CC2 here?
The inhibition was -19.4%.

Which inhibition does the source give for COc1cccc(/C=N\Nc2nncc(-c3ccccc3)n2)c1 here?
The inhibition was -63.5%.

For Cc1ccccc1N1C(=O)C2ON(c3ccccc3)C(c3ccncc3)C2C1=O (stereo unspecified), which inhibition is on record?
Its inhibition is -40.3%.

Which inhibition does the source give for CCCc1ccc(OCC(O)CN2CCN(C(=O)OCC)CC2)cc1 (stereo unspecified) here?
Its inhibition is -12.3%.

With CN(C)c1ccc(CNC(=O)CN2C(=O)COc3ccc(S(=O)(=O)N4CCCC4)cc32)cc1 as the compound, how does the inhibition read?
The inhibition was -1.62%.

Which inhibition does the source give for Cc1ccc(-c2cccc([C@H]3[C@@H]4C=CC[C@@H](C)[C@@H]4C(=O)N3Cc3ccccc3)c2)cc1 here?
Its inhibition is 61.8% (active).

Which inhibition does the source give for O=C(NCc1ccccc1CN1CCCC1)c1cccc(S(=O)(=O)Nc2ccc(F)cc2)c1 here?
Its inhibition is -16.1%.

For Cc1cccc(OCC(=O)NCC(=O)N/N=C/c2ccc(N(C)C)cc2)c1, which inhibition is on record?
The inhibition was -13.2%.

With C[N+](C)(C)CCOP(=O)([O-])OC[C@H](O)CO as the compound, how does the inhibition read?
The inhibition was -9.94%.

Which inhibition does the source give for Clc1ccc2nc(-c3ccccc3)nc(C(Cl)Cl)c2c1 here?
Its inhibition is 92.7% (active).

For COc1ccccc1Nc1nnc(SC(C)C(=O)NC2CC2)s1 (stereo unspecified), which inhibition is on record?
The inhibition was 2.27%.

Which inhibition does the source give for COc1ccc(CCNS(=O)(=O)c2ccc(Cl)s2)cc1OC here?
Its inhibition is 6.31%.

Which inhibition does the source give for Cn1c(Nc2ccccc2)cc(=O)n(C)c1=O here?
The inhibition was -38.1%.

With CCOc1ccc(C(=O)CCC(=O)NC2=NCCS2)cc1 as the compound, how does the inhibition read?
The inhibition was -27.4%.

With CSc1nc(-c2ccccc2)nc(C(Cl)Cl)n1 as the compound, how does the inhibition read?
The inhibition was 86.3% (active).

For CCOC(=O)N1CCC(N2Cc3cccc(C(=O)Nc4c(C)cccc4CC)c3C2=O)CC1, which inhibition is on record?
Its inhibition is -4.9%.

For CCCCNCCS(=O)(=O)NCc1ccccc1, which inhibition is on record?
Its inhibition is -9.61%.

With CCOC(=O)c1cnc(-n2nc(C)cc2C)nc1NNc1cc(C)nc(-c2ccccc2)n1 as the compound, how does the inhibition read?
Its inhibition is 33.9%.

Which inhibition does the source give for CN(C)C(=O)c1cc(Br)ccc1Cl here?
Its inhibition is -23.2%.

Which inhibition does the source give for Cc1ccc(S(=O)(=O)NCCSc2ccccc2)cc1[N+](=O)[O-] here?
The inhibition was -22.1%.

For Cc1ccc(-c2cc(C(=O)NCc3cn(C)nc3C)c3cc(Br)ccc3n2)cc1, which inhibition is on record?
The inhibition was -28.8%.

Which inhibition does the source give for NC(=O)c1oc2ccccc2c1NC(=O)CS(=O)(=O)c1ccccc1 here?
The inhibition was 10.2%.

With Cc1ccc(CCC(=O)Nc2ncc(Cc3cc(Cl)ccc3Cl)s2)o1 as the compound, how does the inhibition read?
Its inhibition is 78% (active).

Which inhibition does the source give for c1ccc(-n2ncc(-c3nn[nH]n3)n2)cc1 here?
The inhibition was -12.7%.

Which inhibition does the source give for COc1ccc(S(=O)(=O)Nc2cc(C)on2)cc1NC(C)=O here?
Its inhibition is -6.37%.

For COc1ccc(/C=C/c2noc(-c3ccccc3OC(C)=O)n2)cc1, which inhibition is on record?
The inhibition was -28.8%.

For CCC(C)(O)C(=O)OC1C(=O)OC2CC3C(C)=CC(=O)C(O)C3(C)C3C4(O)OCC23C1C(C)C4O (stereo unspecified), which inhibition is on record?
The inhibition was 78.9% (active).

With COc1ccc(NS(=O)(=O)c2ccc(N3CCOCC3)c(NC(=O)/C=C/C(=O)O)c2)cc1 as the compound, how does the inhibition read?
Its inhibition is -1.46%.

With COc1ccc(Cl)cc1NC(=O)[C@@H]1CCCN1C(=O)c1cccs1 as the compound, how does the inhibition read?
The inhibition was -9.55%.

For NC(=O)CC(NC(=O)Cc1ccc(Br)cc1)c1ccc(NC2CC3CCC2C3)c([N+](=O)[O-])c1 (stereo unspecified), which inhibition is on record?
Its inhibition is -22.9%.

For COc1ccc(CCC(=O)Nc2ccc(Cl)c(S(=O)(=O)N3CCOCC3)c2)cc1OC, which inhibition is on record?
The inhibition was -6.15%.

With COC1C(O)C(C)OC(OC2CCC3(C=O)C(CCC4C3CCC3(C)C(C5=CC(=O)OC5)CCC43O)C2)C1O (stereo unspecified) as the compound, how does the inhibition read?
The inhibition was 89.8% (active).

Which inhibition does the source give for CC1Cc2ccccc2N1C(=O)c1cc2sccc2n1Cc1ccccc1 (stereo unspecified) here?
Its inhibition is 59.8% (active).

With O=C(CN1C(=O)c2ccccc2S1(=O)=O)N1CCc2ccccc21 as the compound, how does the inhibition read?
Its inhibition is 62.6% (active).

With N#C/C=C\Oc1ccc(Cl)cc1N as the compound, how does the inhibition read?
Its inhibition is -13%.

For O=C(CCn1c(=O)oc2ccccc21)Nc1ccon1, which inhibition is on record?
Its inhibition is -14.3%.

With O=C(c1cccs1)n1nc(NCc2ccccc2)nc1NCc1ccccc1 as the compound, how does the inhibition read?
The inhibition was -11.8%.

With Cc1ccc(C(c2sc3nc(C)nn3c2O)N2CCN(c3ccccc3)CC2)cc1 (stereo unspecified) as the compound, how does the inhibition read?
Its inhibition is -16.6%.

Which inhibition does the source give for C[C@]12CCC3C(CC[C@H]4[C@H](O)[C@H](O)CC[C@]34C)C1CCC2=O (stereo partly specified) here?
Its inhibition is -23.5%.

With O=C1Nc2cc(C(=O)N3CCN(c4ccc(F)cc4)CC3)ccc2NC1CSCc1cccc(F)c1 (stereo unspecified) as the compound, how does the inhibition read?
The inhibition was -17.6%.

For CCC(=O)c1cn(CCOc2ccccc2OC)c2ccccc12, which inhibition is on record?
The inhibition was -20.1%.

With O=C(OCC(=O)N1CCN(C(=O)c2ccco2)CC1)c1c(Cl)cccc1Cl as the compound, how does the inhibition read?
The inhibition was -17%.

Which inhibition does the source give for COc1ccccc1CNC(=O)CSc1nc(=O)n(Cc2ccncc2)c2c1CCC2 here?
Its inhibition is 10.7%.

Which inhibition does the source give for Cc1nc(C(=O)NCc2ccccc2)sc1C1(C)CC(c2cccnc2)=NO1 (stereo unspecified) here?
Its inhibition is -16.5%.

For O=[N+]([O-])c1ccc(NC(=S)N2CCN(c3ccccn3)CC2)cc1, which inhibition is on record?
The inhibition was -31.5%.

For CCCOC(=O)c1[nH]c2c(c1C)C(=O)CC(c1cccs1)C2 (stereo unspecified), which inhibition is on record?
The inhibition was 60.4% (active).

For N#Cc1nc(N)nc(N(c2ccccc2)c2ccccc2)n1, which inhibition is on record?
Its inhibition is -20.2%.

With O=C(CSc1cccc[n+]1[O-])NCCCc1ccccc1 as the compound, how does the inhibition read?
The inhibition was -19.4%.

With COc1ccc(OC)c(Cc2nnc(CCC(=O)NC3CCCC3)o2)c1 as the compound, how does the inhibition read?
Its inhibition is 0.259%.

For COc1ccc(NC(=O)CN(C)C(=O)c2ccc(NC3CC3)c([N+](=O)[O-])c2)cc1, which inhibition is on record?
Its inhibition is -13.7%.

Which inhibition does the source give for C/C(=N\Nc1nncc2ccccc12)c1ccc(Cl)c([N+](=O)[O-])c1 here?
The inhibition was -45.7%.

Which inhibition does the source give for C=CCOc1ccc(/C=C2\SC(=S)N(CCC(=O)O)C2=O)cc1 here?
Its inhibition is 79.7% (active).

Which inhibition does the source give for CCCCn1c(N)c(N(CC(C)C)C(=O)c2cnc(C)cn2)c(=O)[nH]c1=O here?
The inhibition was -37.8%.

With COc1ccc(-c2nc(-c3ccccc3)no2)c(OC)c1 as the compound, how does the inhibition read?
The inhibition was 66.6% (active).

Which inhibition does the source give for CC1=NCCN1S(=O)(=O)c1cccc([N+](=O)[O-])c1 here?
The inhibition was -44.4%.

For COc1cccc(NC(=O)N2CCCC2C(=O)NC2CCCCC2)c1 (stereo unspecified), which inhibition is on record?
Its inhibition is -31.7%.

For Cc1ccc(S(=O)(=O)Nc2nc3ccccc3s2)cc1[N+](=O)[O-], which inhibition is on record?
Its inhibition is 57.4% (active).

For COc1cccc2c1C(=O)c1c(O)c3c(c(O)c1C2=O)CC(O)(C(C)=NNC(=O)c1ccc(Cl)c(Cl)c1)CC3OC1CC(N)C(O)C(C)O1 (stereo unspecified), which inhibition is on record?
The inhibition was 81% (active).

Which inhibition does the source give for COc1ccc(OC)c(S(=O)(=O)Nc2cccc(-c3ccc4nncn4n3)c2)c1 here?
Its inhibition is -13.4%.

Which inhibition does the source give for O=C(CN1C2CCC1CC(NC(=O)C1CC1)C2)NCc1ccccc1 (stereo unspecified) here?
Its inhibition is -21.6%.

For Cn1c(Cc2cccs2)nnc1SCC(=O)Nc1ccccc1, which inhibition is on record?
The inhibition was -26.4%.

With CN(CCO)c1ccc(/C=N/Nc2nncc3ccccc23)cc1 as the compound, how does the inhibition read?
The inhibition was 79.8% (active).
